In all, about 190,000 compounds went through this assay and about 1,700 (0.89%) were called active. Only a selection was taken, and actives are over-represented in it overall. Values without a mark were called inactive.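 How the source made its calls: active means inhibition above the mean inhibition across all screened compounds plus 3 SD (cut at about 44% in these data); inactive means the rest.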
Experiment: IL-6 driven STAT3 reporter inhibitors, primary screen, U3A cells, luciferase, luminescence, MLSCN library (AID 862);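 further: 0% = DMSO only wells and 100% = 100 µM nifuroxazide control wells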
Settings: IL-6 STAT3-luciferase reporter, at 5.5 µM, stronger effect = higher value, host cell line lacks STAT1

Row | Compound | inhibition
1 | COc1cc(SC)ccc1C(=O)Nc1cc(C)ccn1 | 55.6% (active)
2 | O=C(O)c1cccc(NC(=S)N/N=C/c2c[nH]c3ccccc23)c1 | 73.2% (active)
3 | Cc1ccc(-c2cn(S(=O)(=O)c3cccc([N+](=O)[O-])c3)nc2N)cc1 | 12.3%
4 | COc1c(Cl)cc(C(=O)Nc2ccc(Cl)cn2)cc1Cl | -37.3%
5 | CCOC(=O)CSc1nc(C)cc2c1C(=O)OC2 | -1%
6 | CC(C)CNC(=O)C(=O)NCc1ccccc1 | -0.6%
7 | Cc1cc(NC(=O)CSc2nc3c(cc2C#N)CCCCC3)no1 | -1.5%
8 | COCCCNC(=O)/C=C/c1ccc(OCc2c(F)cccc2Cl)cc1 | 20%
9 | CCCOc1ccc(C(=O)NCCc2ccccc2)cc1 | 50.3% (active)
10 | Cc1c(C(=O)Nc2ccccc2)sc2nc3n(c(=O)c12)CCCCC3 | 10.4%
11 | O=C(Nc1ccccc1)c1ccc2c(c1)OCO2 | 18.6%
12 | NC(=O)Cc1nc2scc(-c3ccc(Cl)cc3)c2c(=O)[nH]1 | 16%
13 | CCn1c(NC(=O)c2nn(C)cc2Br)nc2ccccc21 | 5.2%
14 | COc1ccc(C(=O)CSc2nnc(-c3ccco3)o2)cc1 | 2.9%
15 | CCOCCCNCc1ccc(OCc2ccc(F)cc2)c(OC)c1 | 5.2%
16 | CN(C)S(=O)(=O)c1cccc(NC(=S)N/N=C/C(=O)c2ccccc2)c1 | 8%
17 | COc1cc(C(=O)NCc2ccc(-n3cccc3)cc2)cc(OC)c1OC | 6.8%
18 | O=C(c1cc(=O)c2ccccc2o1)N1CCN(c2ccccc2)CC1 | 4.4%
19 | NC(=O)COC(=O)/C=C/c1ccc2ccccc2n1 | -0.2%
20 | Fc1cccc(CSc2nnc3ccc(-c4ccncc4)nn23)c1 | 9.1%
21 | Cc1ccc(-n2cc3ccc([N+](=O)[O-])cc3n2)cc1 | 38.8%
22 | O=C(NCCSCc1ccccc1)c1ccc(Cl)c(S(=O)(=O)N2CCOCC2)c1 | 21%
23 | COc1ccc(C(=O)Nc2nncs2)c(OC)c1 | 8.6%
24 | Cc1cccc(-n2c(Cc3cc(=O)[nH]c(=O)[nH]3)nnc2SCC(=O)Nc2cccc(C(F)(F)F)c2)c1 | 2%
25 | CCCOC(=O)c1[nH]c2c(c1C)C(=O)CC(c1cc(OC)c(OC)c(OC)c1)C2 (stereo not given) | 47.1% (active)

Row | Compound | inhibition
26 | CCCCSc1nnc(-c2ccc(C)cc2)o1 | 28.9%
27 | CCN(/N=C/c1ccc(N(C)C)cc1)c1nc2ccccc2[nH]1 | 1.9%
28 | CCOc1cccc(/C=N/N2C(=O)CSC2=S)c1O | 2.5%
29 | Cn1cc([N+](=O)[O-])c(C(=O)Nc2cnn(Cc3ccc(F)cc3)c2)n1 | 36.8%
30 | CCCc1cc(=O)[nH]c(SCC(=O)c2cc(C)n(CCC)c2C)n1 | 10.6%
31 | CCOc1ccc(NS(=O)(=O)c2ccc(C)c(C(N)=O)c2)cc1 | 20.3%
32 | C(=N\Nc1ccc2ccccc2n1)/c1ccc2c(c1)OCO2 | 91.2% (active)
33 | Cc1ccc2nc(-c3ccc(NC(=O)c4cccnc4)cc3)oc2c1 | 67.9% (active)
34 | O=C(/C=C\NCC(=O)c1ccccc1)c1ccccc1 | 22.1%
35 | CC[C@H]1CN2CCc3cc(OC)c(OC)cc3[C@@H]2C[C@@H]1C[C@H]1NCCc2cc(OC)c(OC)cc21 | 101% (active)
36 | Nc1ccc(Nc2ccccc2)cc1 | 18.1%
37 | O=C(Nc1ccn(Cc2ccc(F)cc2)n1)c1ccncc1 | 22.9%
38 | CC(=O)NCCc1nc2cc(NC(=O)c3ccccc3)ccc2n1C | 15.8%
39 | CC(=O)N1CCc2cc(Br)cc(S(=O)(=O)CCC(=O)Nc3c(C)n(C)n(-c4ccccc4)c3=O)c21 | -1.8%
40 | Cc1csc(=NC(=O)c2ccccc2)n1CCO | 0.5%
41 | Cc1cc(C(=O)COc2ccccc2[N+](=O)[O-])c(C)n1-c1cccc(S(=O)(=O)N2CCOCC2)c1 | -4.1%
42 | COc1ccc(S(=O)(=O)Nc2cccnc2)c(Cl)c1Cl | 5.5%
43 | O=C(Nc1ccc2nccnc2c1)c1ccco1 | 14.3%
44 | COc1ccc(/C=C/C(=O)OCC(=O)NCc2cccs2)cc1OC | -9.7%
45 | CCCc1ccc(-c2csc(NC(=O)Cc3cccs3)n2)cc1 | 43.7% (active)
46 | Cc1ccc(-c2nnc(-c3ccc(NC(=O)c4cccs4)cc3)o2)cc1 | 11.8%
47 | COc1cccc(-c2nc3cc(C)ccc3o2)c1 | 45% (active)
48 | Cc1cc(C(=O)CSc2nc(N)cc(=O)[nH]2)c(C)n1-c1cccc(F)c1 | 20.1%
49 | CC1CCCCC1NC(=O)CO/N=C/c1ccc(OC(F)F)cc1 (stereo not given) | -1.1%
50 | Oc1c(Cl)cc(Cl)c(Cl)c1Cc1c(O)c(Cl)cc(Cl)c1Cl | 43.6% (active)
